In the library only some 19% were active in any assay of this set; here they are far more common.
ASM inhibitor – Inhibitors of Secretory Acid Sphingomyelinase (S-ASM): qHTS; placental ASM, HMU-PC fluorogenic substrate, 60 min; Potency, µM (series often up to 57.5 µM), inactives show at the top dose activity change, negative = inhibition, most hits filed as inhibitors; hit rate 0.006% among 340,000; note: potency is the fitted concentration of half-maximal effect
Target sequence (P17405 47-631 limits assumed): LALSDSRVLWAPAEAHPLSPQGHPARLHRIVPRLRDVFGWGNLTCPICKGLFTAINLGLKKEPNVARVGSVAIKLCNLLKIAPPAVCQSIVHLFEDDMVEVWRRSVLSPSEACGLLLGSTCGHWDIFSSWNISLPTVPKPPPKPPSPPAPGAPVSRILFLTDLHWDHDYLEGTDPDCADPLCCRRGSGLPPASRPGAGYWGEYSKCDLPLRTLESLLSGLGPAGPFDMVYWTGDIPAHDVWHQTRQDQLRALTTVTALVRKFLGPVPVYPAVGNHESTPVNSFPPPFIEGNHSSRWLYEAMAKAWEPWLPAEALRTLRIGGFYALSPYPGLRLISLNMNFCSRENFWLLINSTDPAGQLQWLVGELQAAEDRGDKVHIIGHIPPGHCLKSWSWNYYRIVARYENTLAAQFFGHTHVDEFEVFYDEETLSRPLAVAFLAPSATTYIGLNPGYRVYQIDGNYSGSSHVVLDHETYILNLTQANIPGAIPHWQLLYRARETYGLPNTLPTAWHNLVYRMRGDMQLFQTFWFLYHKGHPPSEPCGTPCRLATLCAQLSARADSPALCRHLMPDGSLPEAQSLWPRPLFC
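qHTS format. ASM enzyme prepared from human placenta hydrolyses the fluorogenic substrate HMU-PC0 (9 uM final) over 60 min at 37 °C after a 10 min compound preincubation.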
DT40 TDP1 CPT – qHTS for Inhibitors of human tyrosyl-DNA phosphodiesterase 1 (TDP1): qHTS in cells in presence of CPT; chicken DT40 Tdp1-/-;hTDP1 cells + 20 nM CPT, ATP luminescence, 48 h; Potency, µM (titrated, usually from 46.2 µM), without a hit: top-dose activity change, negative = growth inhibition, actives largely listed as inhibitors; hit rate 12% among 420,000; AID 686979, 2013; note: potency is the fitted concentration of half-maximal effect; % is set by controls: 0 for no effect and ±100 for the full control effect; nearly all actives have a fitted effect of over 55% in size
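Chicken DT40 Tdp1-/- cells complemented with human TDP1, 400 cells/well, exposed to compounds plus 20 nM camptothecin for at least 48 h at 37 C; viability read as ATP content by CellTiter-Glo luminescence.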
DT40 TDP1 no CPT – qHTS for Inhibitors of human tyrosyl-DNA phosphodiesterase 1 (TDP1): qHTS in cells in absence of CPT | hit rate 15% among 420,000 | DT40 Tdp1-/- hTDP1 cells, no CPT, ATP luminescence, 48 h | AID 686978, 2013 | Potency, µM (top dose mostly 46.2 µM), inactives show top-dose activity change, negative = growth inhibition, usual class: inhibitors; note: potency is the fitted concentration of half-maximal effect; % is set by controls: 0 for no effect and ±100 for the full control effect; nearly all actives have a fitted effect of over 55% in size
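Chicken DT40 Tdp1-/- cells stably complemented with human TDP1 were seeded at 400 cells/well with DMSO in place of 20 nM camptothecin. After compound pinning, cells grew at least 48 hr at 37 °C; viability read by CellTiter-Glo luminescence.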
IL-1B inflam inh – qHTS for Inhibitors of Inflammasome Signaling: IL-1-beta AlphaLISA Primary Screen. THP-1 LPS/ATP IL-1B secretion, AlphaLISA, 16 h; stronger effect = lower value. activity change, % at 57.5 µM. hit rate 4.7% among 360,000. AID 743279, 2014; in the data active = activity change below about -50%; inconclusive = mostly about -30% to -49%; note: % is set by controls: 0 for no effect and ±100 for the full control effect
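THP-1 cells pretreated 1 hr with compounds (up to 57.5 uM final), then stimulated with LPS (250 ng/mL final) plus ATP (1.25 mM final); secreted IL-1B measured by AlphaLISA after 16 hr, decreased signal indicating inhibition.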
TGFb SMAD3 inh – qHTS for Inhibitors of TGF-b; HepG2 CAGA-GFP TGF-b/SMAD3 reporter, GFP fluorescence, 18 h; TGF-beta stimulated, 500 pg/mL final; Potency, µM (titrated, usually from 46.1 µM), for inactives: top-dose activity, negative = inhibition, hits mostly inhibitors; hit rate 1.2% among 410,000; AID 588855, 2011; note: potency is the fitted concentration of half-maximal effect; % is set by controls: 0 for no effect and ±100 for the full control effect; nearly all actives have a fitted effect of over 65% in size
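HEPG2 CAGA-GFP reporter cells (1000/well, DMEM with 1% FBS) received compounds, then recombinant TGF-beta at 500 pg/mL final for 18 hours at 37 degrees C. Per-cell GFP summed per well was normalised to unstimulated and stimulated DMSO controls before curve fitting.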
HepG2 viability – qHTS for Inhibitors of TGF-b: Cytotox Counterscreen; Potency, µM (top dose mostly 46.1 µM), for the others: top-dose activity change, negative = cytotoxicity, actives largely listed as cytotoxic; AID 588856, 2011; HepG2 CAGA-GFP viability, ATP luminescence, 18 h; hit rate 0.76% among 410,000; note: potency is the fitted concentration of half-maximal effect
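HepG2 CAGA-GFP cells (1000/well, DMEM with 1% FBS) received compound, then TGF-beta at 500 pg/mL final, and were incubated 18 hours at 37 degrees C. Viability was read by CellTiter-Glo luminescence. Media-only wells were set as complete cell-killing and DMSO as no toxicity.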
* marks the source's active call; other numbers are inactive results; i = inactive; ? = inconclusive; · = not tested or not shown; [ ] = dose if it differs, or a comment. Unless noted, calls come from the whole dose curve; as a rule, active = well fitted curve in the direction sought with a large enough effect; inconclusive = small, poorly fitted or top-dose-only effect, or another doubt; inactive = no such curve, though single readings can be large; an effect the other way counts as inactive or inconclusive.

SMILES	ASM inhibitor	DT40 TDP1 CPT	DT40 TDP1 no CPT	IL-1B inflam inh	TGFb SMAD3 inh	HepG2 viability
CCOc1ccc(S(=O)(=O)N2CCN(C(=O)CCC(=O)N3CCOCC3)CC2)cc1	0%	2%	-3%	-5	1%	18%
C[C@H](CO)N1C[C@H](C)[C@@H](CN(C)S(=O)(=O)c2cccs2)Oc2ccc(NC(=O)c3ccncc3)cc2C1=O	3%	-30%	-6%	2	2%	3%
Fc1ccc(NCc2ccccc2-c2nnc(-c3ccccc3Cl)o2)cc1	·	1%	?	·	-17%	-18%
Cc1nc2ccccn2c1C(=O)NC1CCCc2ccccc21 (stereo unspecified)	-5%	7.3µM*	7.3µM*	55	?	-27%
Cc1nn(-c2ccccc2)c(Cl)c1/C=N/NC(=O)OC(C)(C)C	0%	?	16µM*	-23	-13%	-3%
COc1ccc(CCNC(=O)c2ccc3c(c2)N(Cc2c(F)cccc2Cl)C(=O)CS3)cc1OC	·	8.2µM*	9.2µM*	·	-6%	-20%
COc1ccc(Cn2cc(S(=O)(=O)c3ccc(C)cc3)c(=O)c3cc(F)ccc32)cc1	·	-24%	-13%	·	10%	10%
COc1cccc(/C=C/C(=O)Nc2ccc3[nH]c(=O)[nH]c3c2)c1	-1%	-16%	-2%	114	6%	31%
O=C(OCc1cc(=O)oc2cc(O)ccc12)c1cc(S(=O)(=O)N2CCOCC2)ccc1F	i	-14%	-23%	-103*	-1%	16%
COc1ccc(/C=N/n2c(SC)nnc(C(C)(C)C)c2=O)cc1OC	-5%	15%	-1%	11	4%	-13%
COc1ccc2[nH]c3c(=O)n(CCCCC(=O)NCCC(C)C)c(=S)[nH]c3c2c1	13%	15µM*	21µM*	-5	-8%	2%
Cc1ccc(C(=O)OCC(=O)Nc2cc(S(C)(=O)=O)ccc2Cl)cc1S(=O)(=O)N1CCCCC1	-7%	-6%	-7%	0	-9%	2%
NCCCN(Cc1ccc(Cl)c(Cl)c1)c1ccccn1	·	10µM*	8.9µM*	·	·	·
Cc1cc(C)n(CCc2nc(-c3ccc(C)o3)cs2)n1	1%	?	16µM*	17	12%	-2%
CCOC(=O)C(=CNc1ccc(NC2=NCC(C)(C)S2)cc1)C(=O)OCC	39%	18µM*	9.2µM*	?	-14%	17%
CC(C)c1ccc2c(c1)NC(c1ccncc1)=NC(c1cccs1)=N2	·	?	16µM*	·	?	-16%
CC1CCC(CN2C(Nc3ccccc3)=NC[C@@H]2Cc2ccccc2)CC1 (stereo partly specified)	-5%	?	7.3µM*	-23	-7%	-37%
CCCCN1CNC(=S)N(CCc2ccc(OCC)c(OCC)c2)C1	5%	?	?	27	-34%	-12%
COc1cc(C2Nc3ccc4ncccc4c3C3=C2C(=O)CCC3)cc(OC)c1O (stereo unspecified)	14%	5.2µM*	5.2µM*	23	-2%	4%
O=C(N[C@H]1C/C=C\C[C@@H](CC(=O)N(CCO)Cc2ccccc2)C(=O)N2CCC[C@@H]2COC1=O)OCC1c2ccccc2-c2ccccc21	-2%	8.2µM*	6.5µM*	48	6%	2%
Cc1cccc(NC(=O)C(Cc2ccccc2)n2cccc2)c1C (stereo unspecified)	·	16µM*	15µM*	·	-2%	-16%
CCOC(=O)c1sc(-c2ccc(F)cc2)cc1NC(=O)Nc1ccccc1OC	-5%	16µM*	?	i	8%	1%
Cc1cc(C)cc(NC(=O)C2CCCN2S(=O)(=O)c2ccc3c(c2)n(C)c(=O)c(=O)n3C)c1 (stereo unspecified)	2%	4%	-3%	16	-2%	-4%
OC(c1ccccc1)(c1nc(-c2cccc3cccnc23)cs1)C(F)(F)F (stereo unspecified)	·	23µM*	?	-11	?	-105%
CCc1nc2ccccc2c(=O)n1/N=C/c1ccc(OC)cc1	2%	-26%	-16%	-3	?	-1%
SMILES	ASM inhibitor	DT40 TDP1 CPT	DT40 TDP1 no CPT	IL-1B inflam inh	TGFb SMAD3 inh	HepG2 viability
Cc1sc2ncn(CC(=O)N3CCC(C(N)=O)CC3)c(=O)c2c1S(=O)(=O)N1CCOCC1	5%	16%	-3%	1	2%	9%
N#Cc1ccc(NC(=O)COc2ccccc2C(=O)Nc2ccccc2)cc1	·	11µM*	?	·	-9%	-13%
CN(C)c1ccc(/C=C/c2ccnc3ccc(F)cc23)cc1	·	13µM*	14µM*	·	-3%	-31%
COCCCNC(=O)c1c(NC(=O)Cc2coc3cc(C)cc(C)c23)sc2c1CCCC2	·	?	?	·	?	-40%
O=C(Nc1ccnc(=O)[nH]1)c1sc2ccccc2c1Cl	9%	15µM*	-16%	0	2%	1%
CCOc1ccccc1NC(=O)c1cccc(N2C(=O)CCC2=O)c1	-1%	-26%	-8%	23	3%	-11%
COC(=O)c1ccc2c(=O)n(Cc3ccc(C(=O)NCCCN4CCC(C)CC4)cc3)c(=S)[nH]c2c1	10%	21µM*	16µM*	-106*	-11%	-16%
CC1CCC2[C@](C)(CO)C(O)CC[C@]2(C)C12CCC(CO)(CCO)O2 (stereo partly specified)	·	-1%	-10%	·	·	·
CCCCN(C(=O)CCC(=O)Nc1cc(C)on1)C(C(=O)NC1CCCC1)c1ccc(OCC)cc1 (stereo unspecified)	-7%	?	16µM*	-16	3%	-4%
CC1CCC(NC(=O)C(Cc2ccccc2)n2cccc2)CC1 (stereo unspecified)	-3%	?	?	-26	-15%	-16%
Cc1ccc(N(C)S(=O)(=O)c2ccc3[nH]c4c(c3c2)CCCC4)cc1	·	?	?	·	?	-28%
COC(=O)c1cn(C(=O)/C=C/c2ccc(OC)c(OC)c2)c2ccccc12	115%	?	16µM*	-69*	8%	-3%
CN1C(=O)[C@H]2[C@@H](c3ccc(C(F)(F)F)cc3)N[C@]3(CCCN(Cc4ccc(C(F)(F)F)cc4)C3=O)[C@H]2C1=O	·	23µM*	18µM*	-4	-12%	-23%
CCN(CC)S(=O)(=O)c1ccc(C(C)NC(=O)C2CCCN2C(=O)c2cccs2)cc1 (stereo unspecified)	2%	-9%	?	4	1%	2%

Screening results as filed in PubChem.
